Experimental data published in PubChem BioAssay AID588689 (Southern Research Specialized Biocontainment Screening …, 2011).
Where “and” joins values, the source holds several entries; their conditions need not be identical. Equal values may be shown once. The whole screen tested about 340,000 compounds, of which about 1,000 (0.29%) were called active. No stated cut-off is given here; in the data, inconclusive means inhibition above about 29% without an active follow-up result; inactive means below that. The list is a sample of the results. Results with a measured potency or affinity are listed apart.

Target: Genome polyprotein (Dengue virus type 2 (strain 16681-PDK53)) (UniProt P29991)
Test: flavivirus cap methylation enzyme inhibition – biochemical, confirmation dose response, primary screen (AID 588689)
Conditions: Dengue-2 NS5 methyltransferase capping enzyme assay, at 25 µM, stronger effect = higher value
[1] = measured here: pilot screen replicate inhibition

Compound: Cc1cccc(COCC(Cc2ccccc2)N2CCN(C(=O)c3cccc(C)c3)CCC2=O)c1 (configuration not stated)
- inhibition: -1.6% (inactive)

Compound: COc1ccc(-c2noc(CCC(=O)N3CCN(c4ccccc4C)CC3)n2)cc1
- inhibition: -3.97% (inactive)
- inhibition [1]: -0.01%

Compound: COc1cccc2c1-c1c(O)cccc1C2=O
- inhibition: 9.88% (inactive)
- inhibition [1]: 6.38%

Compound: O=C(O)c1cc(O)c2c(c1)C(=O)c1cccc(O)c1C2=O
- inhibition: 5.97% (inactive)

Compound: Nc1ncn(C(=S)Nc2ccccc2)n1
- inhibition: 5.4% (inactive)

Compound: COc1cccc(-c2nnc(Nc3nc4c(F)cccc4s3)o2)c1
- inhibition: 3.39% (inactive)

Compound: COc1cc(OC)cc(-c2nnc(Nc3nc4c(F)cccc4s3)o2)c1
- inhibition: 0% (inactive)

Compound: Cc1nc2cc(N3CCOCC3)c(NC(=O)C3CC3)cc2c(=O)n1Cc1ccccc1
- inhibition: 0% (inactive)

Compound: O=S1(=O)N=C(SCCO)c2ccccc21
- inhibition: 1.39% (inactive)

Compound: O=C(CSC1=NS(=O)(=O)c2ccccc21)Nc1ccccc1
- inhibition: 25.7% (inactive)

Compound: COc1cccc(CNS(=O)(=O)c2cc3c4c(c2)CCN4C(=O)CC3)c1
- inhibition: -2.16% (inactive)

Compound: CNC(=S)Nc1cc(C)ccc1OC(F)F
- inhibition: -3.09% (inactive)

Compound: CCOC(=O)c1c(-c2cccc3ccccc23)csc1NC(=O)C1C2CCC(O2)C1C(=O)O (configuration not stated)
- inhibition: 2.56% (inactive)

Compound: CCOC(=O)c1c(NC(=O)C2C3CCC(O3)C2C(=O)O)sc2c1CCCC2 (configuration not stated)
- inhibition: -0.74% (inactive)

Compound: COC(=O)c1c(-c2ccc(C(C)(C)C)cc2)csc1NC(=O)C1C2CCC(O2)C1C(=O)O (configuration not stated)
- inhibition: 10.8% (inactive)

Compound: CCOC(=O)c1c(NC(=O)C2C3CCC(O3)C2C(=O)O)sc(C)c1-c1ccc(C)cc1 (configuration not stated)
- inhibition: 16.7% (inactive)

Compound: O=C(Nc1nc2n(n1)C(c1ccc(F)cc1)CC(c1ccccc1)N2)c1ccco1 (configuration not stated)
- inhibition: -3.83% (inactive)

Compound: Cc1ccc2c(ccc[n+]2CC(=O)c2ccccc2)c1
- inhibition: -3.89% (inactive)

Compound: O=C(C1CCN(S(=O)(=O)c2ccccc2)CC1)N1CCN(c2ccccc2F)CC1
- inhibition: -3.69% (inactive)

Compound: COc1cc(OC)c(N2CC(C(=O)NCCC3=CCCCC3)CC2=O)cc1Cl (configuration not stated)
- inhibition: -2.95% (inactive)

Compound: O=C(O)c1cc(N=Nc2c(O)ccc3ccccc23)cc(C(=O)O)c1
- inhibition: 20.4% (inactive)

Compound: O=C(O)c1cc2ccccc2c(N=Nc2cccnc2)c1O
- inhibition: 0.81% (inactive)

Compound: CN(Cc1ccccc1)S(=O)(=O)c1ccc(Cl)c(C(=O)N2CCC(C(N)=O)CC2)c1
- inhibition: 4.28% (inactive)

Compound: Cc1cccc(Cc2nnc(CCC(=O)N(C)CCc3ccccc3)o2)c1
- inhibition: 10.8% (inactive)

Compound: CN(C)C(=O)Cn1cc(S(=O)(=O)Cc2ccccc2)c2ccccc21
- inhibition: -2.66% (inactive)

Compound: O=C(NCc1ccco1)c1sc(=S)n2c1[nH]c(=O)c1ccccc12
- inhibition: 0% (inactive)

Compound: CCCCNC(=O)c1sc(=S)n2c1[nH]c(=O)c1ccccc12
- inhibition: 10.2% (inactive)

Compound: O=S(=O)(O)c1cc(O)c2ccc(Nc3ccccc3)cc2c1
- inhibition: 8.94% (inactive)

Compound: Cc1ccc(S(=O)(=O)c2cc(Nc3ccccc3)ccc2O)cc1
- inhibition: 8.82% (inactive)

Compound: Nc1ccc(C(=O)Nc2ccc3c(O)cc(S(=O)(=O)O)cc3c2)cc1
- inhibition: 4.28% (inactive)

Compound: Nc1cc(S(=O)(=O)O)cc2ccc(S(=O)(=O)O)cc12
- inhibition: 7.17% (inactive)

Compound: CC(=O)Nc1ccc2c(O)cc(S(=O)(=O)O)cc2c1
- inhibition: -7.72% (inactive)

Compound: CN(C)c1ccc2cc(S(=O)(=O)O)cc(O)c2c1
- inhibition: 81.6% (inactive)

Compound: O=S(=O)(O)c1cccc(N=Nc2c(O)ccc3ccccc23)c1
- inhibition: 1.57% (inactive)

Compound: Nc1ccc(Nc2ccccc2)c(S(=O)(=O)O)c1
- inhibition: 54.5% (inactive)

Compound: CN(C)/C=C1\NC(=S)N(c2ccc(Cl)cc2)C1=O
- inhibition: -20.4% (inactive)

Compound: Cc1ccc(S(=O)(=O)N2CCN(Cc3csc(C)n3)CC2)cc1
- inhibition: 2.27% (inactive)

Compound: CC(C)CN(C(=O)COC(=O)CSc1ccc(Br)cc1)C1CCS(=O)(=O)C1 (configuration not stated)
- inhibition: -3.62% (inactive)

Compound: COc1cc(C=O)ccc1OCCOCCOc1ccc(Cl)cc1Cl
- inhibition: -6.82% (inactive)

Compound: Nc1cccc2c(O)cccc12
- inhibition: 6.13% (inactive)

Compound: Nc1cccc2cc(S(=O)(=O)O)ccc12
- inhibition: 13.9% (inactive)

Compound: O=C1c2ccccc2-c2nccnc21
- inhibition: 1.62% (inactive)

Compound: O=C1c2ccccc2-c2n[nH]c(=O)c3ccc(N4CCCCC4)c1c23
- inhibition: -9.35% (inactive)

Compound: C=CCNC(=S)N/N=C/c1ccccc1OCCOc1ccccc1
- inhibition: 2.29% (inactive)

Compound: CCN(CC)C(=O)CCSc1nnc(-c2ccncc2)o1
- inhibition: -3.83% (inactive)

Compound: Cc1ccc(OCC(=O)N[C@@H](C)c2nnc3ccccn23)cc1C
- inhibition: -6.18% (inactive)

Compound: O=C(COC(=O)c1cccc(F)c1)Nc1cccc(S(=O)(=O)N2CCOCC2)c1
- inhibition: -5.49% (inactive)

Compound: COc1ccc(NC(=O)C2CCC(CNc3c(N4CCC(C)CC4)c(=O)c3=O)CC2)cc1OC (configuration not stated)
- inhibition: -6.26% (inactive) and 8.76% (inactive)

Compound: COc1ccc(C(=O)NNc2ccccc2)cc1
- inhibition: 4.46% (inactive)

Compound: O=C(NNc1ccccc1)c1ccccc1
- inhibition: -0.81% (inactive)

Compound: Cn1c(=O)[nH]c(=O)c2c1nc(N1CCOCC1)n2CCN1CCOCC1
- inhibition: 1.62% (inactive)

Compound: O=C(Nc1scc(-c2cccs2)c1C(=O)O)c1cccs1
- inhibition: 22.9% (inactive)

Compound: COc1ccc(-c2csc(NC(=O)c3cccs3)c2C(=O)O)cc1OC
- inhibition: -3.65% (inactive)

Compound: Cc1ccccc1C(=O)Nc1scc(-c2ccc(Br)cc2)c1C(=O)O
- inhibition: 22.5% (inactive)

Compound: COc1cc(C(=O)Nc2scc(-c3ccc(C)cc3)c2C(=O)O)cc(OC)c1OC
- inhibition: 3.47% (inactive)

Compound: COc1ccc(-c2csc(NC(=O)c3ccccc3F)c2C(=O)O)cc1
- inhibition: 11.1% (inactive)

Compound: COc1cc(C(=O)Nc2scc(-c3ccccc3)c2C(=O)O)cc(OC)c1OC
- inhibition: 14.7% (inactive)

Compound: Cc1ccc(Cn2ccc(NC(=O)c3cc(-c4ccc(Cl)cc4)on3)n2)cc1
- inhibition: -1.39% (inactive)

Compound: Oc1ccccc1C1OCC2(CO1)COC(c1ccccc1O)OC2 (configuration not stated)
- inhibition: 1.95% (inactive)

Compound: COc1cccc(-c2c(-c3cc(OC)cc(OC)c3)n(C)c3ccc(-c4ccc(OC)nc4)cc23)c1
- inhibition: 2.45% (inactive)

Compound: COC(=O)[C@@H](NC(=O)/C=C/c1ccc(OC)cc1)C(C)C
- inhibition: -9.35% (inactive)

Compound: COc1ccc(NC(=O)N(C)C[C@@H]2OCc3cn(nn3)CCCC(=O)N([C@H](C)CO)C[C@H]2C)cc1
- inhibition: -1.7% (inactive)

Compound: COc1ccccc1CNC(=O)CN(CCc1ccccc1)S(C)(=O)=O
- inhibition: -7.36% (inactive)

Compound: COc1ccc(NS(=O)(=O)c2cc(NC(=O)c3sccc3C)ccc2N2CCOCC2)cc1
- inhibition: 0.57% (inactive)

Compound: CC(=O)c1ccc(N2CCN(S(=O)(=O)c3c(C(=O)N4CCCCC4)c(C)n(C)c3C)CC2)cc1
- inhibition: -2.71% (inactive)

Compound: Fc1cccc(Cl)c1CN1CCN(c2nc3ccccc3s2)CC1
- inhibition: -4.55% (inactive)

Compound: CCn1c(/C=N/c2nc3ccccc3n2C)nc2ccccc21
- inhibition: -0.7% (inactive)

Compound: COc1ccc(O)c(/C=N/c2nc3ccccc3n2C)c1
- inhibition: 3.47% (inactive)

Compound: Cc1csc2c(=O)n3c(nc12)CCCCC3
- inhibition: -3.21% (inactive)

Compound: Cc1ccc(Sc2ccc(/C=C3/C(=O)NN(c4ccccc4)C3=O)o2)cc1
- inhibition: -2.65% (inactive)

Compound: CCN1C(=O)N/C(=C/c2ccc(Sc3ccc(C)cc3)o2)C1=O
- inhibition: -2.74% (inactive)

Compound: O=C(COC(=O)/C=C/c1ccco1)NC1CCCCC1
- inhibition: -4.04% (inactive)

Compound: CC(=O)Nc1ccc(C(=O)CSc2nnc(-c3ccccc3F)n2CCc2ccccc2)cc1
- inhibition: -4.64% (inactive)

Compound: C[C@@H](C[C@@H](O)[C@H](O)C(C)(C)O)[C@@H]1CC[C@]2(C)C3=CC[C@H]4C(C)(C)C(=O)CC[C@]4(C)[C@H]3CC[C@@]12C
- inhibition: -3.21% (inactive)

Compound: O=C(COC(=O)c1cc(Br)ccc1O)NNC(=O)c1cccs1
- inhibition: 0% (inactive)

Compound: CNc1ncnc(Sc2nc(N)nc3nc[nH]c23)c1[N+](=O)[O-]
- inhibition: -30.9% (inactive)

Compound: Nc1nc(SCc2ccccc2)c2[nH]cnc2n1
- inhibition: -9.52% (inactive)

Compound: CC(C)C(NS(=O)(=O)c1cccc(C(F)(F)F)c1)C(=O)N1CCc2ccccc2C1 (configuration not stated)
- inhibition: -4.98% (inactive)

Compound: CCn1c(SCC(=O)NNC(=O)c2ccc(C)cc2)nnc1C(C)C
- inhibition: 7.12% (inactive)

Compound: Nc1ccc(N2CCCCC2)cc1N1CCCCC1
- inhibition: 25.7% (inactive)

Compound: Nc1ccc(N2CCOCC2)c2nonc12
- inhibition: 45.2% (inactive)

Compound: O=C1C2CCCN2C(=S)N1c1ccccc1 (configuration not stated)
- inhibition: -3.27% (inactive)

Compound: COc1ccccc1-c1cc(N)n[nH]1
- inhibition: 2.4% (inactive)

Compound: CC1=CN2C(=N)/C(=C/c3ccc([N+](=O)[O-])o3)C(=O)N=C2S1
- inhibition: -58.2% (inactive)

Compound: COc1ccc(N2C(=O)NC(=O)C2=O)cc1
- inhibition: -2.2% (inactive)

Compound: COc1cccc(NCc2ccc([N+](=O)[O-])s2)c1
- inhibition: -8.01% (inactive)

Compound: Cc1ccc(/C=C2\C(=O)NC(=O)N2C)o1
- inhibition: 23.3% (inactive)

Compound: COc1ccc(NC(C)C(=O)N/N=C/c2ccc([N+](=O)[O-])s2)cc1 (configuration not stated)
- inhibition: -5.18% (inactive)

Compound: COc1cccc(N2C(=O)/C(=C\c3cccs3)NC2=S)c1
- inhibition: -5.28% (inactive)

Compound: Cc1cc(C)cc(N=Cc2ccc([N+](=O)[O-])s2)c1
- inhibition: 4.37% (inactive)

Compound: CC1CC(C)CN(C(=O)/C=C/c2ccc([N+](=O)[O-])s2)C1 (configuration not stated)
- inhibition: -5.44% (inactive)

Compound: Cc1cc(-c2ccc(S(=O)(=O)NCc3ccc(F)cc3)cc2)on1
- inhibition: -4.39% (inactive)

Compound: O=C(Cc1ccc(Br)cc1)N/N=C/c1cccnc1
- inhibition: 1.95% (inactive)

Compound: CCOC(=O)Cc1csc(SC(C)C(=O)Nc2ccc(NC(C)=O)cc2)n1 (configuration not stated)
- inhibition: -3.63% (inactive)

Compound: Cc1ccc(/C=C/C2=NN(Cc3ccccc3Cl)C(=O)CC2)cc1
- inhibition: -2.71% (inactive)
